Data reported in PubChem BioAssay (NCI).
This is part of a sample that, as a whole, favours compounds with a hit. Of some 83,000 tested, about 20% had one in any assay.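 A percent growth of 40 corresponds to 60% growth inhibition; 0 means no net growth; -100 means all cells died. Active threshold: below 10.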 The source made the active and inactive calls.

Each compound was assayed on HL-60(TB) leukemia (assay: NCI-60 one-dose screen, 48 h (100 = growth as untreated, 0 = no growth, -100 = all killed)). Conditions: 10 µM unless noted.
For `Cc1nc(C)c(C(=O)O)cc1C(=O)O`, the growth was 106% (inactive).
With `N#Cc1c(N)n(CCNC(=O)c2ccccc2)c2nc3ccccc3nc12` the growth was 34.5% (inactive).
With `COC(=O)C(Cc1cnc[nH]1)N1CC(=O)N2[C@@H](c3ccccc3)SC[C@H]2C1=O` (stereo not given in full) the growth was 90.3% (inactive).
`COc1cc2c(cc1O)CCN1C[C@@H](CC(C)C)[C@@H](O)C[C@@H]21` was tested, and the growth was 73.7% (inactive).
With `COc1cc2c(O)n(CCCN3CCOCC3)c3c4cnc5cccc(c(=O)c3c2cc1OC)c54` the growth was 42.8% (inactive).
With `NC(CSC(c1ccccc1)(c1ccccc1)c1ccc(Cl)cc1)C(=O)O` (stereo not given) the growth was -40.5% (active).
For `C=CCNc1ccccc1`, the growth was 125% (inactive).
In the case of `O=[N+]([O-])c1ccc(O)c(S(=O)(=O)O)c1`, the growth is reported as 101% (inactive).
In the case of `Cc1cc(N/N=C/c2nc(-c3ccc(Br)cc3)oc2C)c2cc(Br)ccc2n1`, the growth is reported as 18.9% (inactive).
For `COC(=O)c1ccc(=O)oc1`, the growth was 96.2% (inactive).
With `CC1CN(C2CCCCC2)C(=O)NC1=O` (stereo not given) the growth was 75.8% (inactive).
In the case of `C#CCNc1nc(NCCNC(=O)CCl)nc(N(C)CCCCc2ccccc2)n1`, the growth is reported as 107% (inactive).
With `c1ccc(C2NCCNC2c2ccccc2)cc1` (stereo not given) the growth was 103% (inactive).
`CC(=O)Nc1ccc(/C=N/N2CCCCCC2)cc1` was tested, and the growth was 95.1% (inactive).
In the case of `COc1cc2c(c(OC)c1OC)CCC(c1cccc(C(=O)Nc3ccc(Br)cc3)c1)O2` (stereo not given), the growth is reported as 73.1% (inactive).
With `O=C(CCCCCCCCC(=O)N/N=C\c1ccccc1O)N/N=C\c1ccccc1O` the growth was 14.8% (inactive).
In the case of `Cc1cnc(C=O)c2cccc([N+](=O)[O-])c12`, the growth is reported as 66.1% (inactive).
In the case of `CC1=C(C#N)C(=O)NC(C)C1` (stereo not given), the growth is reported as 91% (inactive).
In the case of `O=c1oc2ccc(Cl)cc2cc1-c1cs/c(=N/N=C\c2ccc(Cl)cc2)n1/N=C/c1ccc(Cl)cc1`, the growth is reported as 95.1% (inactive).
With `COc1ccc(-c2cc(-c3ccc(N(C)C)cc3)c(C#N)c(N3CCCC3)n2)cc1` the growth was 67.2% (inactive).
In the case of `Cc1ncc(C(=O)Nc2ccc(CN3CCN(C)CC3)c(C(F)(F)F)c2)cc1C#Cc1cnc(N)c2ncccc12`, the growth is reported as 6.76% (active).
`COc1ccc(NC(=O)c2sc3nc4c(cc3c2N)CCCC4)cc1` was tested, and the growth was -14.6% (active).
For `C=NNc1ccccc1`, the growth was 117% (inactive).
With `N#C/C(=C\N1C(=O)/C(=C/c2cccc([N+](=O)[O-])c2)SC1=S)c1nc2ccccc2s1` the growth was 94.5% (inactive).
For `CN1CC=C(c2cc(NC(=O)Nc3ccc(Oc4ccnc(NC(=O)C5CC5)c4)c(F)c3)cc(C(F)(F)F)c2)CC1`, the growth was -18.3% (active).
With `COc1cc(-c2nn(-c3ccc(NC(=O)Nc4ccc(Cl)c(Cl)c4)cc3)cc2-c2ccncc2)ccc1Cl` the growth was 4.29% (active).
`CCOc1cc(/C=N\NC(=O)N/N=C/c2ccc(O)c(OCC)c2)ccc1O` was tested, and the growth was -22.2% (active).
With `CC(=O)O[C@H]1CC[C@@]2(C)C(=CC[C@@H]3[C@@H]2CC[C@]2(C)C(=O)N(O)C(=O)C[C@@H]32)C1` the growth was 105% (inactive).
With `CCCCCCCCCCCCCCCCCCOc1ccccc1CC(=O)OCC[N+]1(C)CCOCC1` the growth was 56.1% (inactive).
`COc1cc2ncnc(Oc3cccc(NC(=O)Nc4cc(C(C)(C)C(F)(F)F)on4)c3)c2cc1OC` was tested, and the growth was 12.1% (inactive).
For `N#Cc1nc(-c2ccc(F)cc2)oc1S(=O)(=O)N1CCCCC1`, the growth was 32.4% (inactive).
With `C=CCc1cc(Nc2c3ccc(Cl)cc3nc3ccc(OC)cc23)cc(CN(CC)CC)c1O` the growth was -17% (active).
`CCCC(=O)OCC1OC(n2cnc3c(=S)nc(N)[nH]c32)C(OC(=O)CCC)C1OC(=O)CCC` (stereo not given) was tested, and the growth was 13.2% (inactive).
In the case of `CCN(Cc1ccccc1)c1ccc(SC#N)cc1`, the growth is reported as 20.3% (inactive).
With `O=C(COc1cccc(/C=C2\COc3ccccc3C2=O)c1)c1ccccc1` the growth was 40.3% (inactive).
`Cc1cccc2c3c(sc12)C(c1ccc(Cl)cc1)C(C#N)=C(N)O3` (stereo not given) was tested, and the growth was -21% (active).
`Cc1ccc2[nH]c(=O)cc(-n3nncc3COc3ccc(C=O)cc3)c2c1` was tested, and the growth was 107% (inactive).
For `NCCOc1ncccc1/C=C1\c2ccccc2-c2ccc(C(F)F)cc21`, the growth was -3.26% (active).
`COc1ccc(-c2nnc(COc3ccc(NC(=O)Nc4cccc(C(F)(F)F)c4)cc3F)o2)cc1` was tested, and the growth was 4.03% (active).
In the case of `COc1cc2nc3cc([N+](=O)[O-])ccc3c(Cl)c2cc1OC`, the growth is reported as 109% (inactive).
